# In PubChem BioAssay:
# Values without a mark were called inactive. No rule for the calls is given here.
# Molecular target: Pantothenate synthetase (Mycobacterium tuberculosis (strain ATCC 25618 / H37Rv)) (UniProt P9WIL5)
# Assay: Coupled enzyme confirmation of inhibitors against recombinant Mtb PanC (AID 375);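 also: 0% = full reaction with vehicle and 100% = no enzyme background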
# Details: coupled enzyme assay; at 10 µM, hits give high values
# Pantothenate synthetase (Mycobacterium tuberculosis (strain ATCC 25618 / H37Rv)), sequence (P9WIL5 whole entry, looked up): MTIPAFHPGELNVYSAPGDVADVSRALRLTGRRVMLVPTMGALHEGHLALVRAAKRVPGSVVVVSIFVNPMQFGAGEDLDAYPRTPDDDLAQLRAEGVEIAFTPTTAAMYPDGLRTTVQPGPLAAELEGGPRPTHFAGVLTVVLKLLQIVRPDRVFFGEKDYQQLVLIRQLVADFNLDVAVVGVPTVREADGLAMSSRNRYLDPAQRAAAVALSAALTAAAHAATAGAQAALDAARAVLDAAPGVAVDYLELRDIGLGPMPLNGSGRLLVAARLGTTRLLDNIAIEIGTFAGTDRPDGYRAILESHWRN
row,SMILES,inhibition [%]
1,O=C(CC(Cc1ccccc1)C(=O)O)NCCc1ccc2c(c1)OCO2 (configuration not stated),1
2,CCOc1ccc2c(c1)c1nnc(SCC(=O)N3CCC(C)CC3)nc1n2C,1
3,O=C(CN1CCN(Cc2ccc3c(c2)OCO3)CC1)Nc1ccc2c(c1)OCCO2,0
4,O=C(CCn1c(=O)oc2ccccc21)NCCN1CCc2ccccc2C1,0
5,CCOc1cccc(C(=O)Nc2cccc(-c3nc4ncccc4o3)c2C)c1,10
6,CC(Oc1ccccc1)C(=O)N1CCCc2ccccc21 (configuration not stated),0
7,CC(=O)Nc1ccc(S(=O)(=O)N2CCN=C2C)cc1,3
8,COc1ccccc1Oc1coc2c(CN3CCN(C)CC3)c(O)ccc2c1=O,0
9,Cc1ccc2nc(-c3ccc4c(c3)OCCO4)cc(C(=O)O)c2c1,0
10,CCC(CC)n1[nH]c(=O)c2c(C)cc(C)nc21,3
11,Cc1ccc(NC(=O)c2ccc(NS(=O)(=O)c3c(C)noc3C)cc2)cc1C,0
12,COC(=O)CCC(=O)Nc1cccc(Cl)c1,0
13,CCOCC(=O)Nc1nc2ccc(OC)cc2s1,0
14,CCOC(=O)Cc1cc(=O)n2[nH]c(C)c(-c3ccc(OC)cc3)c2n1,6
15,C=CCn1c(=O)[nH]c2cc(C(=O)N3CCN(c4ccc(C(C)=O)cc4)CC3)ccc2c1=O,1
16,COc1cccc(OC)c1C(=O)N1CCN(S(=O)(=O)c2ccccc2)CC1,0
17,O=C(NC1CCCCC1)C(c1ccco1)N(Cc1cccnc1)C(=O)C1COc2ccccc2O1 (configuration not stated),2
